Assay results from the supplement of paper PMC10849652.
Of roughly 8,800 targets only a part is listed; those with a hit were picked by preference. About 0.5% of all pairs of compound and target were hits.

Tests used:
Test in all cases: log2 fold change, soluble protein after heating vs DMSO (PISA); higher = thermal stabilisation; K562 lysate, 10 uM; active = over 0.2 and 3.5 SD of the protein, either way, in both replicates (recomputed)
[1] = compound: CN1CC[C@H](c2c(O)cc(O)c3c(=O)cc(-c4ccccc4Cl)oc23)[C@H](O)C1 [alvocidib]
Procedure, shortened: (§1)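 Log-two fold change in thermal stability relative to solvent controls is reported from duplicates. For each sample, crude K562 extract from dounce-homogenised pellets in PBS pH 7.4 with 1 mM MgCl2, at 1 mg/mL protein, was treated with 10 μM compound for 30 min. Aliquots heated for 3 min across 48°C-58°C were pooled, brought to 0.5% NP-40 at 4°C and cleared at 21,000xg for 90 min. The supernatant was quantified by TMTpro 16plex LC-MS/MS with channel sums equalised.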

[2] = compound: CN1CCc2c(c3ccccc3n2Cc2ccc(C(=O)NO)cc2)C1 [Tubastatin A]
Procedure, shortened: as §1

[3] = compound: CNC(=O)C1=CC=CC=C1NC2=NC(=NC=C2Cl)NC3=C(C=C(C=C3)N4CCOCC4)OC
Procedure, shortened: as §1

[4] = compound: CNC(=O)c1ccc(Nc2ncc(C(F)(F)F)c(NCc3nccnc3N(C)S(C)(=O)=O)n2)cc1 [defactinib]
Procedure, shortened: as §1

[5] = compound: CNc1nc(-c2ccc3c(N)n[nH]c3c2)cc(N2C[C@@H](C(=O)NC3CCCCC3)CC[C@H]2C)n1
Procedure, shortened: as §1

[6] = compound: COC(=O)N[C@@H](C)CNc1nccc(-c2cn(C(C)C)nc2-c2cc(Cl)cc(NS(C)(=O)=O)c2F)n1 [encorafenib]
Procedure, shortened: as §1

[7] = compound: COC(=O)[C@H](CCSC)NC(=O)C1=C(C=C(C=C1)NC[C@H](CS)N)C2=CC=CC=C2
Procedure, shortened: as §1

[8] = compound: COc1cc(Nc2ncc3c(n2)-c2ccc(Cl)cc2C(c2c(F)cccc2OC)=NC3)ccc1C(=O)O [alisertib]
Procedure, shortened: as §1

[9] = compound: COc1cc2nc(-c3cc(F)ccc3O)nc(N[C@@H]3CNC[C@H]3C(C)(C)O)c2cc1OC
Procedure, shortened: as §1

[10] = compound: COc1cc2ncnc(Nc3ccc(F)c(Cl)c3)c2cc1OCCCN1CCOCC1 [gefitinib]
Procedure, shortened: as §1

[11] = compound: CS(=O)(=O)CCNCc1ccc(-c2ccc3ncnc(Nc4ccc(OCc5cccc(F)c5)c(Cl)c4)c3c2)o1 [lapatinib]
Procedure, shortened: as §1

[12] = compound: CS(=O)(=O)N1CCN(Cc2cc3nc(-c4cccc5[nH]ncc45)nc(N4CCOCC4)c3s2)CC1 [pictilisib]
Procedure, shortened: as §1

[13] = compound: C[C@@H](Oc1cc(-c2cnn(C3CCNCC3)c2)cnc1N)c1c(Cl)ccc(F)c1Cl [crizotinib]
Procedure, shortened: as §1

[14] = compound: C[C@H](C1=CC=C(C=C1)C(=O)NC2=C3C=CNC3=NC=C2)N
Procedure, shortened: as §1

[15] = compound: C[C@H](Nc1ncnc2nc[nH]c12)c1cc2cccc(Cl)c2c(=O)n1-c1ccccc1 [duvelisib]
Procedure, shortened: as §1

[16] = compound: Cc1cc(Nc2cc(CN3CCOCC3)c3nc(C)c(Cc4ccc(Cl)cc4F)n3n2)n[nH]1 [gandotinib]
Procedure, shortened: as §1

[17] = compound: Cc1cc(Nc2cc(N3CCN(C)CC3)nc(Sc3ccc(NC(=O)C4CC4)cc3)n2)n[nH]1 [tozasertib]
Procedure, shortened: as §1

[18] = compound: Cc1ccc(-n2nc(C(C)(C)C)cc2NC(=O)Nc2ccc(OCCN3CCOCC3)c3ccccc23)cc1 [doramapimod]
Procedure, shortened: as §1

[19] = compound: Cc1ccc(NC(=O)c2ccc(CN3CC[C@H](N(C)C)C3)c(C(F)(F)F)c2)cc1Nc1nccc(-c2cncnc2)n1 [bafetinib]
Procedure, shortened: as §1

[20] = compound: Cc1cccc(CC(=O)N2CCc3c2ccc(-c2cn(C)c4ncnc(N)c24)c3F)n1
Procedure, shortened: as §1

Measured: log2 fold change

GALK1 isoform 2 (UniProt P51570)
Sequence of UniProt P51570 (P51570 whole entry, looked up): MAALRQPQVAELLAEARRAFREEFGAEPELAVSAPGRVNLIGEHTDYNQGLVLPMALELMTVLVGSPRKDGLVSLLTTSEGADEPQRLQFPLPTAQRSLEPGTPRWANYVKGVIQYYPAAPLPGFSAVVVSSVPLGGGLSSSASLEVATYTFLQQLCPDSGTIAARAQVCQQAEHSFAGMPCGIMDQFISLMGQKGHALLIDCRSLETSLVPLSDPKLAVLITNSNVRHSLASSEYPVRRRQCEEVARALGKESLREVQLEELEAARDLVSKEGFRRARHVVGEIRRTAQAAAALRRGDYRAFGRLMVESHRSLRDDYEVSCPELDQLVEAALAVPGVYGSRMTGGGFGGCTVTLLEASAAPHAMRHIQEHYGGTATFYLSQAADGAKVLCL
inactive: [1] 0.035 | [2] -0.132 | [3] -0.005 | [4] -0.002 | [5] 0 | [6] 0.02 | [7] -0.171 | [8] 0.054 | [9] -0.016 | [10] 0.034 | [11] -0.002 | [12] -0.02 | [13] -0.015 | [14] 0.092 | [15] -0.028 | [16] -0.098 | [17] 0.03 | [18] 0.039 | [19] -0.007 | [20] -0.013

DSTN (UniProt P60981)
Sequence of UniProt P60981 (P60981 whole entry, looked up): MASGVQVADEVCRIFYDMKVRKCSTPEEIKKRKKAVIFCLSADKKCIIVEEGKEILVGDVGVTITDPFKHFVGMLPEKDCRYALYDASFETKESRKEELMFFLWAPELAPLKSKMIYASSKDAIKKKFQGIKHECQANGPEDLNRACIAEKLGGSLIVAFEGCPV
inactive: [1] -0.011 | [2] -0.089 | [3] 0.015 | [4] 0.002 | [5] -0.072 | [6] -0.011 | [7] -0.071 | [8] -0.013 | [9] -0.02 | [10] -0.043 | [11] 0.01 | [12] 0.008 | [13] 0.007 | [14] -0.02 | [15] -0.001 | [16] -0.023 | [17] 0.031 | [18] -0.015 | [19] 0.057 | [20] 0.019

EP400 isoform 5 (UniProt Q96L91)
inactive: [1] 0.015 | [2] -0.022 | [3] 0.037 | [4] 0.01 | [5] 0.035 | [6] -0.028 | [7] 0.068 | [8] 0.004 | [9] 0.023 | [10] -0.055 | [11] 0.052 | [12] -0.068 | [13] -0.04 | [14] -0.018 | [15] -0.036 | [16] -0.012 | [17] -0.041 | [18] 0.02 | [19] -0.053 | [20] -0.011

DST (UniProt Q03001)
inactive: [1] -0.047 | [2] 0.033 | [3] -0.003 | [4] -0.094 | [5] 0.114 | [6] 0.018 | [7] 0.048 | [8] 0.003 | [9] 0.033 | [10] 0.046 | [11] -0.019 | [12] 0.015 | [13] -0.02 | [14] -0.17 | [15] 0.018 | [16] 0.101 | [17] 0.024 | [18] 0.023 | [19] -0.137 | [20] 0.246

GART (UniProt P22102)
inactive: [1] 0.021 | [2] -0.073 | [3] 0.002 | [4] -0.024 | [5] 0.021 | [6] -0.027 | [7] 0.08 | [8] 0.008 | [9] -0.004 | [10] -0.017 | [11] -0.008 | [12] -0.024 | [13] -0.017 | [14] 0.062 | [15] -0.014 | [16] -0.052 | [17] -0.004 | [18] 0 | [19] -0.001 | [20] -0.026

ESPL1 (UniProt Q14674)
inactive: [1] 0.044 | [2] -0.023 | [3] 0.129 | [4] -0.188 | [5] 0.053 | [6] 0.101 | [7] -0.013 | [8] 0.004 | [9] -0.233 | [10] -0.009 | [11] 0.053 | [12] 0.07 | [13] -0.015 | [14] 0.027 | [15] -0.011 | [16] 0.026 | [17] 0.024 | [18] -0.044 | [19] -0.077 | [20] 0.057

FBXO38 (UniProt Q6PIJ6)
Sequence of UniProt Q6PIJ6 (Q6PIJ6 whole entry, looked up): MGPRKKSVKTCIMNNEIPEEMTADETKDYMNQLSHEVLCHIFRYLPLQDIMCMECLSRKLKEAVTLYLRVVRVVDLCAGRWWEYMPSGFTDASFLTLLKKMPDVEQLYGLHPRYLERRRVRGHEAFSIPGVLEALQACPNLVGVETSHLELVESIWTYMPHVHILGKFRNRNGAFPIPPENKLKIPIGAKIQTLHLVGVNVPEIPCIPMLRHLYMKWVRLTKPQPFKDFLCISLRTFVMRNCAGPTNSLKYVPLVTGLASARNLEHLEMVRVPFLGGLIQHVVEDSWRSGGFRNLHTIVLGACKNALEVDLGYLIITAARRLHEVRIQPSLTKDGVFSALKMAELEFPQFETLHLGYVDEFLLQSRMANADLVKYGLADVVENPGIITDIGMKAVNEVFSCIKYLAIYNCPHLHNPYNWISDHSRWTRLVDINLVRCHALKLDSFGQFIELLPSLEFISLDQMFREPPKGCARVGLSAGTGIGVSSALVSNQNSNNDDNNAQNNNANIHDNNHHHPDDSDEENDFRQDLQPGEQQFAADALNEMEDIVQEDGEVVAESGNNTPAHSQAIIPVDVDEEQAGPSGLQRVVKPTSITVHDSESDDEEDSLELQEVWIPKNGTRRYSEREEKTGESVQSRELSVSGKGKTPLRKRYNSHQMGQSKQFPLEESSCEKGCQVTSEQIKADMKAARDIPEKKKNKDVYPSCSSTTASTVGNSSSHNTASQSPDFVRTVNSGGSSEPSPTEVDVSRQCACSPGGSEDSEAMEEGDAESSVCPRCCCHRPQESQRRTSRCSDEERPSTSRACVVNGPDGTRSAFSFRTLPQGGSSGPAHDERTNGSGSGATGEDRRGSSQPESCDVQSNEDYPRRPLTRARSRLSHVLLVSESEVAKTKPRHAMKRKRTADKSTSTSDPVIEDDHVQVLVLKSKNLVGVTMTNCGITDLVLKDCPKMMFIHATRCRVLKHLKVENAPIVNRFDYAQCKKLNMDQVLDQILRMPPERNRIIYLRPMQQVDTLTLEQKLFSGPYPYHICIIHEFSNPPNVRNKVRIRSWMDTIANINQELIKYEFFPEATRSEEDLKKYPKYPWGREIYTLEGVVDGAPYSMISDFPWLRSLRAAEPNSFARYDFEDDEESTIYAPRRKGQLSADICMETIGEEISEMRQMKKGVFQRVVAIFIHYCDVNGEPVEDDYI
inactive: [1] -0.008 | [2] -0.043 | [4] 0.019 | [5] 0.01 | [6] -0.004 | [7] -0.038 | [8] -0.015 | [9] -0.062 | [10] 0.056 | [11] 0.039 | [12] -0.052 | [13] 0.038 | [14] 0.018 | [15] 0.01 | [16] -0.037 | [17] 0.119 | [18] 0.05 | [19] -0.316 | [20] -0.016
active: [3] -0.616

FNBP1L (UniProt Q5T0N5)
Sequence of UniProt Q5T0N5 (Q5T0N5 whole entry, looked up): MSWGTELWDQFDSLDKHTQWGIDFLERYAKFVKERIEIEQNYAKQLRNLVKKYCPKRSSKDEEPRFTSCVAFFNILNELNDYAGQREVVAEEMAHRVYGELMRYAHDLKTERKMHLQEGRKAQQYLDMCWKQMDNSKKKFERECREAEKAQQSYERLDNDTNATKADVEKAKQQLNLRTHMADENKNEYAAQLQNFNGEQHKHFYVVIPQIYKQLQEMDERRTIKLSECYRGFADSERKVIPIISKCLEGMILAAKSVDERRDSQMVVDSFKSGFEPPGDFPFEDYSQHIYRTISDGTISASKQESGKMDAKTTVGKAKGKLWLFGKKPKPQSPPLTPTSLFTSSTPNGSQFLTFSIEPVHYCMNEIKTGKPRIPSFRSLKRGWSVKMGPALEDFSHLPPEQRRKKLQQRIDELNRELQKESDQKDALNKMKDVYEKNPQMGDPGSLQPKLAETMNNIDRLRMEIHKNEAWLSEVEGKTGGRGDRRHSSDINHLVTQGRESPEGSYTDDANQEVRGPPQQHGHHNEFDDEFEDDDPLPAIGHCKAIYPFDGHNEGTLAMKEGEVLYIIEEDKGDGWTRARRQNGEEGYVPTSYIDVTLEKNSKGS
inactive: [1] 0.04 | [2] -0.043 | [3] 0.023 | [4] -0.066 | [6] 0.045 | [7] 0.034 | [8] 0.005 | [9] -0.015 | [10] 0.099 | [11] 0.005 | [12] 0 | [13] -0.039 | [14] -0.023 | [15] -0.115 | [16] 0.002 | [17] -0.003 | [18] 0.113 | [19] -0.089 | [20] -0.026
active: [5] 0.357

EXOC2 (UniProt Q96KP1)
Sequence of UniProt Q96KP1 (Q96KP1 whole entry, looked up): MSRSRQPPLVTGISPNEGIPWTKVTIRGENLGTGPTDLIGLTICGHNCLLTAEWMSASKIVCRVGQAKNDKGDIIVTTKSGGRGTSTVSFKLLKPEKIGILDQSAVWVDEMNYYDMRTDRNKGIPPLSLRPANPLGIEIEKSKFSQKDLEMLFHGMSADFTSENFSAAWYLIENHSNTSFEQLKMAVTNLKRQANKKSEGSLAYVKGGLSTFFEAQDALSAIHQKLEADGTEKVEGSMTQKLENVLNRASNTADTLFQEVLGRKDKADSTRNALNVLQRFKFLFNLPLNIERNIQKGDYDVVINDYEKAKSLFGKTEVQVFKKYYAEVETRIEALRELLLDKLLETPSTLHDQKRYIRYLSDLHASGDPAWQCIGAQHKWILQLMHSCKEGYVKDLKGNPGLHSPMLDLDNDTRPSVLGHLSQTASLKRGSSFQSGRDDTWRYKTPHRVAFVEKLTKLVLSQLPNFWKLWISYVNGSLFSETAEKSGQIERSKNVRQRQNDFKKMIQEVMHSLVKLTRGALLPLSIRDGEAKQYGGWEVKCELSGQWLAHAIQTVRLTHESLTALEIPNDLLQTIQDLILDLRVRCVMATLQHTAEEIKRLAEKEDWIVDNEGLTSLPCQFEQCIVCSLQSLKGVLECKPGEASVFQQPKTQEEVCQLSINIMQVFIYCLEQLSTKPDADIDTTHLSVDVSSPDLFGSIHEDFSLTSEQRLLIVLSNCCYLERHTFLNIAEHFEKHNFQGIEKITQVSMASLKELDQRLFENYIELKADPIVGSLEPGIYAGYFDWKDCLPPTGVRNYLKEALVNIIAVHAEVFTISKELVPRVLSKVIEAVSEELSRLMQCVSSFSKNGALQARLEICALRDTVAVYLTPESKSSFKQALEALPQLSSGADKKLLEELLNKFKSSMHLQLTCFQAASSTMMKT
inactive: [1] 0.025 | [2] -0.107 | [3] -0.012 | [4] 0.046 | [5] -0.048 | [6] 0.031 | [7] 0.027 | [8] 0 | [9] 0.007 | [10] 0.005 | [11] -0.016 | [12] -0.011 | [13] -0.099 | [14] 0.017 | [15] -0.032 | [16] -0.185 | [17] 0.001 | [18] 0.042 | [19] -0.056 | [20] 0.059

FBXO9 (UniProt Q9UK97)
Sequence of UniProt Q9UK97 (Q9UK97 whole entry, looked up): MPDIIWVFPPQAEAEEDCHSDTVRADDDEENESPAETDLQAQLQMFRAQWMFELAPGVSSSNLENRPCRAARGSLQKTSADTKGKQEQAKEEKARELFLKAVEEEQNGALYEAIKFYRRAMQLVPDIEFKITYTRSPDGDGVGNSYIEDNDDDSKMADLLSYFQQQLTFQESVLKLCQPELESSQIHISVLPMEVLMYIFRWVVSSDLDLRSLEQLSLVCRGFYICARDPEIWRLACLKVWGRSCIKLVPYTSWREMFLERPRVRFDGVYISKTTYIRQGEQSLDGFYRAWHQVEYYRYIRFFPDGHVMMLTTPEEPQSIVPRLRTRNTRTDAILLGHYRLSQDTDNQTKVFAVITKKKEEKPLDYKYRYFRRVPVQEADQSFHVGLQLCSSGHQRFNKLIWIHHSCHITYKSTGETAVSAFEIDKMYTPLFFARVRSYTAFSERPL
inactive: [1] 0.099 | [2] -0.006 | [3] -0.015 | [4] 0.104 | [5] 0.037 | [6] 0.078 | [7] -0.042 | [8] -0.011 | [10] 0.04 | [11] -0.334 | [12] -0.107 | [13] -0.023 | [14] 0.08 | [15] -0.012 | [16] -0.141 | [17] 0.041 | [18] 0.044 | [19] 0 | [20] -0.104
active: [9] -0.402

EEF1A1P5 (UniProt Q5VTE0)
inactive: [1] -0.022 | [2] -0.065 | [3] -0.021 | [4] -0.015 | [5] -0.218 | [6] -0.027 | [7] 0.127 | [8] 0.023 | [9] 0.009 | [10] 0 | [11] -0.006 | [12] 0.027 | [13] -0.026 | [14] -0.114 | [15] -0.098 | [16] 0.044 | [17] -0.001 | [18] 0.011 | [19] -0.017 | [20] 0.117

FXR2 (UniProt P51116)
inactive: [1] 0 | [2] -0.159 | [3] -0.083 | [4] -0.117 | [5] -0.018 | [6] 0.06 | [7] 0.064 | [8] 0.017 | [9] 0.013 | [10] 0.012 | [11] -0.002 | [12] -0.055 | [13] -0.017 | [14] -0.022 | [15] -0.016 | [16] -0.074 | [17] 0.009 | [18] 0.037 | [19] 0.002 | [20] 0.027

FOXK1 (UniProt P85037)
Sequence of UniProt P85037 (P85037 whole entry, looked up): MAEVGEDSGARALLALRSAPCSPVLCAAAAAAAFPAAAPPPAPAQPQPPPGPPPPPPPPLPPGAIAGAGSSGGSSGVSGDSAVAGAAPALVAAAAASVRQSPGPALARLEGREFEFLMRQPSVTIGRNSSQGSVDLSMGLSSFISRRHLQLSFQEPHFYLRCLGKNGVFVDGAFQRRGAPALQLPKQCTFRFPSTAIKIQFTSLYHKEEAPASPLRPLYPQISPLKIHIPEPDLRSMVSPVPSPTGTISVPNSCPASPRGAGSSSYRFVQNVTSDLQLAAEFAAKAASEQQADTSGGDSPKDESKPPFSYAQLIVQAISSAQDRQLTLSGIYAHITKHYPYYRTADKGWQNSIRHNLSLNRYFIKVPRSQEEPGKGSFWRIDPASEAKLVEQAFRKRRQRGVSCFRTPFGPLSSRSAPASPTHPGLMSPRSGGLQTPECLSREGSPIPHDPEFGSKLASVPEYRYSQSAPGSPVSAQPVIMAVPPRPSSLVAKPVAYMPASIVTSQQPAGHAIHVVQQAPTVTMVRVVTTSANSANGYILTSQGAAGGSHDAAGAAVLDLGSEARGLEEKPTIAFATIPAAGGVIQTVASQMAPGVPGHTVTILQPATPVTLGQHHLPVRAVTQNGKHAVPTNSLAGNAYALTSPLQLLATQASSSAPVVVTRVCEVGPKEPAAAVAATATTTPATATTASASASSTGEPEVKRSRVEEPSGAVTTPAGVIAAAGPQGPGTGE
inactive: [1] -0.037 | [2] -0.116 | [3] 0.025 | [4] 0.003 | [5] 0.059 | [6] 0.009 | [7] 0.09 | [8] 0.016 | [9] 0.014 | [10] 0.003 | [11] 0.006 | [12] -0.036 | [13] 0.025 | [14] -0.024 | [15] -0.043 | [16] 0.002 | [17] 0.009 | [18] 0.035 | [19] 0.029 | [20] 0.034

ECH1 (UniProt Q13011)
Sequence of UniProt Q13011 (Q13011 whole entry, looked up): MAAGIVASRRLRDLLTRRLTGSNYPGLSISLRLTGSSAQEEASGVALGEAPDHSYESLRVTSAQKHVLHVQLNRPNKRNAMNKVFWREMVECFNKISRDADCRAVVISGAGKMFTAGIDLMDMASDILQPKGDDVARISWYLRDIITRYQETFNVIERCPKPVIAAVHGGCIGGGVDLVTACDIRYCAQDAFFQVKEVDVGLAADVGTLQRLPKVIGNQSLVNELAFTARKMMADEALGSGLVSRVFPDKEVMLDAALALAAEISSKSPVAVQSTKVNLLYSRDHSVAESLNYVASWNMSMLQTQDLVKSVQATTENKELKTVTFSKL
inactive: [1] 0.017 | [3] -0.028 | [4] 0.004 | [5] -0.004 | [6] -0.033 | [7] -0.024 | [8] -0.01 | [9] 0.047 | [10] -0.001 | [11] -0.035 | [12] -0.008 | [13] -0.03 | [14] -0.089 | [15] 0.016 | [16] 0.005 | [17] 0.178 | [18] -0.008 | [19] 0.091 | [20] 0.028
active: [2] 0.309

FBXO30 (UniProt Q8TB52)
inactive: [1] 0.066 | [2] -0.106 | [3] 0.03 | [4] 0.042 | [5] -0.091 | [6] 0.036 | [7] 0.1 | [8] -0.014 | [9] -0.006 | [10] 0.029 | [11] -0.015 | [12] -0.03 | [13] -0.013 | [14] 0.187 | [15] 0.024 | [16] -0.072 | [17] -0.021 | [18] 0.045 | [19] 0.032 | [20] -0.117
